Experimental data published in PubChem BioAssay AID1159554 (Broad Institute, 2015).
Out of some 94,000 compounds screened, about 2,100 (2.2%) were called active. What follows is part of a selection rich in actives, with near analogues and random picks from the rest. Unmarked numbers belong to inactive results. Rule as the data show it: active = activity change below about -80%; inconclusive = no clear call, values can overlap the other calls; inactive = above that.

Assay: Dd2 malaria parasite growth inhibition – SYBR Green fluorescence, single dose replicates, primary screen (AID 1159554)
Conditions: P. falciparum Dd2 growth, 72 h, at 10 µM, stronger effect = lower value

| SMILES | activity change |
| --- | --- |
| C[C@@H]1CCCCO[C@@H](CN(C)Cc2ccc(C(F)(F)F)cc2)[C@@H](C)CN([C@H](C)CO)C(=O)c2cc(NC(=O)Nc3ccccc3)ccc2O1 | 74.5% |
| C[C@@H]1CCCCO[C@H](CN(C)C(=O)Nc2cccc3ccccc23)[C@@H](C)CN([C@H](C)CO)C(=O)c2cc(NC(=O)Nc3ccc4c(c3)OCO4)ccc2O1 | -49.2% |
| COc1ccc2c3c([nH]c2c1)[C@@H](CO)N(Cc1ccncc1)CC31CN(C(=O)CN(C)C)C1 | -8.59% |
| O=C(Nc1cccc(Cl)c1)N[C@@H]1CC[C@@H](CCNC(=O)C2CCOCC2)O[C@@H]1CO | -0.665% |
| C[C@H]1CN([C@@H](C)CO)S(=O)(=O)c2ccc(C#Cc3ccccc3)cc2O[C@@H]1CN(C)C(=O)C1CC1 | -86.3% (active) |
| C[C@@H]1CN([C@@H](C)CO)C(=O)c2cccc(NC(=O)CCCCCC(=O)Nc3ccccc3N)c2O[C@H]1CN(C)C(=O)Nc1cccc2ccccc12 | -86.4% (active) |
| C[C@@H]1CN([C@@H](C)CO)S(=O)(=O)c2ccc(C#Cc3ccncc3)cc2O[C@@H]1CN(C)S(=O)(=O)c1ccccc1 | -55.9% |
| O=C(CC1CC1)N[C@@H]1C[C@@H]2O[C@H](CO)CC[C@@H]2O[C@@H]1CCc1ccc(C#Cc2ccccc2)cc1 | -36.1% |
| COCCNC[C@@H]1[C@H](c2ccccc2)[C@H](CO)N1c1nc(C)c(C)s1 | -28.1% |
| CC(C)NC(=O)N(C)C[C@H]1Oc2cc(-c3cncnc3)ccc2S(=O)(=O)N([C@@H](C)CO)C[C@H]1C | -83.1% (active) |
| CCCNC(=O)N[C@@H]1CC[C@@H](CCn2cc(C3CC3)nn2)O[C@@H]1CO | 12.3% |
| C[C@H]1CCCCO[C@@H](CN(C)Cc2ccc(C(F)(F)F)cc2)[C@@H](C)CN([C@@H](C)CO)C(=O)c2cc(NC(=O)Nc3ccccc3)ccc2O1 | -74.7% |
| CCC(=O)N1CCC2(CC1)CN(Cc1cc(F)ccc1F)[C@@H](CO)c1c2c2ccc(OC)cc2n1C | -73% |
| Cc1ccccc1S(=O)(=O)N1CC(=O)N2[C@H](CO)[C@@H](c3ccc(C#Cc4ccccc4)cc3)[C@H]2C1 | -22.9% |
| COc1ccc2c3c([nH]c2c1)[C@H](CO)N(Cc1nccs1)CC31CCN(Cc2ccncc2)CC1 | -85.5% (active) |
| O=C(C1CCC1)N1CC[C@@H]2[C@H]1c1cc(C#Cc3ccc(F)cc3)ccc1N[C@@H]2CO | -70.8% |
| C[C@H](CO)N1C[C@H](C)[C@@H](CN(C)S(C)(=O)=O)OCCCC[C@H](C)Oc2ccc(NC(=O)Nc3cccc4ccccc34)cc2C1=O | 11.4% |
| CCCc1cn(CC[C@H]2CC[C@@H](NC(=O)C3CCOCC3)[C@@H](CO)O2)nn1 | -3.07% |
| C/C=C/c1ccc([C@@H]2[C@@H](CO)N(CC3CCCC3)C23CN(S(=O)(=O)CC)C3)cc1 | -78.3% |
| COc1ccc2c3c([nH]c2c1)[C@@H](CO)N(C(=O)CC1CC1)CC31CCN(Cc2cccnc2)CC1 | -7.62% |

| SMILES | activity change |
| --- | --- |
| CO[C@H]1CN(C)C(=O)c2cc(NC(=O)c3nc4ccccc4s3)ccc2OC[C@H](C)N(Cc2cccnc2)C[C@@H]1C | -15.4% |
| COc1ccc(NC(=O)N[C@@H]2CC[C@H](CCn3cc(-c4ccc(OC)cc4)nn3)O[C@@H]2CO)cc1 | -56.9% |
| CC(C)NC(=O)N(C)C[C@@H]1OCc2ccccc2-c2c(n(C)c3ccccc23)C(=O)N([C@@H](C)CO)C[C@H]1C | 16% |
| COc1ccc2c3c([nH]c2c1)[C@@H](CO)N(C(=O)c1ccc(F)cc1)CC31CCN(C(=O)Nc2ccc(F)cc2)CC1 | -75.4% |
| Cc1ccc(S(=O)(=O)N(C)C[C@@H]2OCCCC[C@@H](C)Oc3ccc(NC(=O)Nc4ccc(C(F)(F)F)cc4)cc3C(=O)N([C@@H](C)CO)C[C@@H]2C)cc1 | -86.1% (active) |
| CC(C)NC(=O)N(C)C[C@H]1OCCCC[C@@H](C)Oc2ccc(NC(=O)C3CCCCC3)cc2C(=O)N([C@H](C)CO)C[C@H]1C | -37.9% |
| C[C@H](CO)N1C[C@H](C)[C@@H](CN(C)S(=O)(=O)c2cccc(F)c2)OCc2ccccc2-c2c(n(C)c3ccccc23)C1=O | -87.4% (active) |
| C[C@H]1CN([C@@H](C)CO)S(=O)(=O)c2ccc(C#CCN(C)C)cc2O[C@H]1CN(C)C(=O)c1ccccc1F | -28.9% |
| CC(C)NC(=O)N(C)C[C@H]1OCc2ccccc2-c2c(n(C)c3ccccc23)C(=O)N([C@H](C)CO)C[C@@H]1C | 32.6% |
| C[C@H](O)C#Cc1cnc2c(c1)C(=O)N([C@@H](C)CO)C[C@H](C)[C@@H](CN(C)C(=O)c1ccccc1)O2 | 20.4% |
| C[C@@H]1CN([C@@H](C)CO)C(=O)c2c(c3ccccc3n2C)-c2ccccc2CO[C@H]1CN(C)S(=O)(=O)c1cccs1 | -56.5% |
| O=C(Nc1ccc(F)cc1)N[C@H]1CC[C@H](CCn2cc(C3(O)CCCC3)nn2)O[C@@H]1CO | -25.8% |
| C[C@@H]1CCCCO[C@@H](CN(C)C(=O)NC2CCCCC2)[C@H](C)CN([C@@H](C)CO)C(=O)c2cc(NC(=O)Nc3ccc(F)cc3)ccc2O1 | 7.58% |
| COc1ccc(S(=O)(=O)N2CCCCN3[C@H](C2)[C@H](c2ccc(C#CCC(C)C)cc2)[C@@H]3CO)cc1 | 2.68% |
| CC(C)(C)[S@](=O)N1Cc2cc(C(=O)N[C@@H]3CCN(Cc4ccccc4)C3)nc(-c3cccc(-c4ccncc4)c3)c2[C@@H]1CCO | -81.2% (active) |
| O=C(c1ccccc1)N1CC(=O)N2[C@@H](CO)[C@H](c3ccc(C#CC4CC4)cc3)[C@@H]2C1 | 16.5% |
| CO[C@H]1CN(C)C(=O)c2ccc(NC(C)=O)cc2OC[C@@H](C)N(C(=O)c2ccccn2)C[C@@H]1C | 13.4% |
| CN1c2ccc(Br)cc2[C@@H]2[C@@H](CCN2C(=O)C2CCCCC2)[C@H]1CO | 11.1% |
| C/C=C/c1cnc2c(c1)C(=O)N([C@@H](C)CO)C[C@H](C)[C@H](CN(C)C(=O)CN1CCOCC1)O2 | -2.24% |
